Assays:
Type in all cases: functional
[1] = target: Solute carrier family 2, facilitated glucose transporter member 1 (Homo sapiens) (UniProt P11166); experiment: ST_JUDE_LEISH: Cytotoxicity at 2uM final concentration against transgenic Leishmania Mexicana promastigotes LmGLUT1 that are glucose transport deficient and complemented with the human glucose transporter GLUT1. Activity is measured by DNA content using SYBR green in vitro
[2] = target: Hexose transporter 1 (Plasmodium falciparum) (UniProt O97467); experiment: ST_JUDE_LEISH: Cytotoxicity at 2uM final concentration against transgenic Leishmania Mexicana promastigotes LmPfHT that are glucose transport deficient and complemented with the Plasmodium falciparum hexose transporter. Activity is measured by DNA content using SYBR green in vitro
[3] = target: Glucose transporter (Leishmania mexicana) (UniProt O61059); experiment: ST_JUDE_LEISH: Cytotoxicity at 2uM final concentration against transgenic Leishmania Mexicana promastigotes LmGT2 that are glucose transport deficient and complemented with the L. Mexicana glucose transporter 2. Activity is measured by DNA content using SYBR green in vitro

Sequence of Solute carrier family 2, facilitated glucose transporter member 1 (Homo sapiens) (P11166 whole entry): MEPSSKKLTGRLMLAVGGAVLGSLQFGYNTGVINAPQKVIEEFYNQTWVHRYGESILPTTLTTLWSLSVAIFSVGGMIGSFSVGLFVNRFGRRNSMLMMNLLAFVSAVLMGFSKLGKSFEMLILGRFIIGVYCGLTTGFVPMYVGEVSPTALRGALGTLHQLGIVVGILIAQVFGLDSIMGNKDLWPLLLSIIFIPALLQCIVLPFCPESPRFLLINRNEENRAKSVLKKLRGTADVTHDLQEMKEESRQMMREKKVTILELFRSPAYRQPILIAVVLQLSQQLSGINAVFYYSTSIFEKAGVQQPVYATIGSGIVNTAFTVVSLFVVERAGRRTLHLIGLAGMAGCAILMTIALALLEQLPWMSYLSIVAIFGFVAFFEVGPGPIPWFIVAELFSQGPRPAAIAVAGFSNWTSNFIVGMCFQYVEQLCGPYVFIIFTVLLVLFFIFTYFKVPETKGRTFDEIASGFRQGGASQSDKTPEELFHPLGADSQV

Q: Which inhibition [1] does the source give for CCCCC(=O)N(CCOC)Cc1ccc(-c2ccc(CNCCC)cn2)cc1 here?
A: Its inhibition is 7.95%.

Q: And the inhibition [2]?
A: The inhibition was 6.86%.

Q: And the inhibition [3]?
A: The inhibition was 5.46%.

Q: Which results are given for Cc1ccc(O)c(-c2cc(C(=O)Nc3ccc(S(=O)(=O)N4CCCCCC4)cc3)[nH]n2)c1?
A: inhibition [1]: -2.76%; inhibition [2]: -1.17%; inhibition [3]: -0.85%

Q: With O=c1cc(NCCCNCc2cccc(C(F)(F)F)c2Cl)[nH]c2ccccc12 as the molecule, how does the inhibition [1] read?
A: Its inhibition is 3.39%.

Q: What about the inhibition [2] of the same molecule?
A: The inhibition was 3.63%.

Q: What about the inhibition [3] of the same molecule?
A: Its inhibition is 2.75%.

Q: Which inhibition [1] does the source give for CCCCc1cc(NCC)nc(Nc2cccc(OC)c2)n1 here?
A: Its inhibition is 38.6%.

Q: And the inhibition [2]?
A: Its inhibition is 27%.

Q: And the inhibition [3]?
A: The inhibition was 19.1%.

Q: What does the source list for CCN(CC)Cc1cc(Nc2c3ccc(Cl)cc3nc3cccc(OC)c23)ccc1O?
A: inhibition [1]: 7.41%; inhibition [2]: 11.1%; inhibition [3]: 5%

Q: Which results are given for N#Cc1cccc(CNC(=O)c2cccc(Nc3ccnc4ccc(F)cc34)c2)c1?
A: inhibition [1]: -0.1%; inhibition [2]: 1.25%; inhibition [3]: 0.82%

Q: CC(C)(C)SCC(O)Cn1c2ccc(Br)cc2c2cc(Br)ccc21 (configuration not stated) was tested. Which inhibition [1] did it give?
A: The inhibition was 2.07%.

Q: And the inhibition [2]?
A: The inhibition was 0.65%.

Q: And the inhibition [3]?
A: Its inhibition is -0.28%.

Q: How did the inhibition [1] turn out when O=C(Nc1ccccc1Cc1ccccc1)c1ccccc1[N+](=O)[O-] was run?
A: The inhibition was -1.08%.

Q: And the inhibition [2]?
A: Its inhibition is -2.27%.

Q: And the inhibition [3]?
A: Its inhibition is -2.02%.

Q: Which results are given for S=C(NCCCCCN1CCC(c2c[nH]c3ccccc23)CC1)Nc1ccc(Cl)c(Cl)c1?
A: inhibition [1]: 1.88%; inhibition [2]: 1.44%; inhibition [3]: 2.15%

Q: For CC1(C)NC(N)=NC(=N)N1OCc1ccc2ccccc2c1CON1C(=N)N=C(N)NC1(C)C, which inhibition [1] is on record?
A: Its inhibition is 3.58%.

Q: And the inhibition [2]?
A: The inhibition was 2.14%.

Q: And the inhibition [3]?
A: Its inhibition is 3.06%.

Q: With CCCCn1c(Sc2ccc(C#N)c([N+](=O)[O-])c2)nnc1-c1cccc(Cl)c1 as the molecule, how does the inhibition [1] read?
A: The inhibition was 4.8%.

Q: What about the inhibition [2] of the same molecule?
A: The inhibition was 6.03%.

Q: What about the inhibition [3] of the same molecule?
A: Its inhibition is 5.83%.

Q: What does the source list for Brc1ccc(Nc2ccnc3cc(-c4nccs4)ccc23)cc1Oc1ccnc2cc(-c3nccs3)ccc12?
A: inhibition [1]: 1.77%; inhibition [2]: 2.1%; inhibition [3]: -0.86%

Q: What does the source list for Oc1ccc2c(CNCCc3ccccc3)c(O)ccc2c1CNCCc1ccccc1?
A: inhibition [1]: 8.01%; inhibition [2]: 6.13%; inhibition [3]: 6.71%

Q: Which results are given for CC(=NNC(S)=NC(C)(C)C)c1ccccn1?
A: inhibition [1]: 65.9%; inhibition [2]: 69.5%; inhibition [3]: 49.6%

Q: Which results are given for Nc1cc(-c2ccc3c(N)nccc3c2)ccc1Cl?
A: inhibition [1]: 4.64%; inhibition [2]: 2.75%; inhibition [3]: 1.32%

Q: Cc1nnsc1C(=O)Nc1cccc(-c2cccc(-c3nc4ccccc4[nH]3)c2)c1 was tested. Which inhibition [1] did it give?
A: Its inhibition is -1.84%.

Q: What about the inhibition [2] of the same molecule?
A: Its inhibition is 0.03%.

Q: And the inhibition [3]?
A: The inhibition was -2.07%.

Q: For Cc1noc(C)c1-c1ccc2c(Nc3ccc(C(F)(F)F)cc3)c(C(N)=O)cnc2c1, which inhibition [1] is on record?
A: Its inhibition is 3.49%.

Q: And the inhibition [2]?
A: The inhibition was 3.21%.

Q: What about the inhibition [3] of the same molecule?
A: Its inhibition is -3.02%.

Q: How did the inhibition [1] turn out when O=C(Nc1nc2cc(S(=O)(=O)NCCc3ccc(F)cc3)ccc2n1CCCn1ccnc1)c1ccc(Cl)cc1 was run?
A: Its inhibition is 1.74%.

Q: What about the inhibition [2] of the same molecule?
A: Its inhibition is 2.83%.

Q: What about the inhibition [3] of the same molecule?
A: Its inhibition is 1.86%.

Q: How did the inhibition [1] turn out when COc1ccc2nc3cc(Cl)ccc3c(NCCCO)c2c1 was run?
A: The inhibition was 0.97%.

Q: What about the inhibition [2] of the same molecule?
A: The inhibition was 0.85%.

Q: What about the inhibition [3] of the same molecule?
A: The inhibition was 2.01%.

Q: Which inhibition [1] does the source give for CC(C)CCn1c(Sc2ccc([N+](=O)[O-])cc2C(F)(F)F)nnc1-c1ccccc1Cl here?
A: The inhibition was 1.8%.

Q: What about the inhibition [2] of the same molecule?
A: The inhibition was 1.95%.

Q: And the inhibition [3]?
A: Its inhibition is 2.26%.

Q: What does the source list for COc1cccc2sc(N3CCN(C(=O)c4ccc([N+](=O)[O-])o4)CC3)nc12?
A: inhibition [1]: 2.53%; inhibition [2]: 11.9%; inhibition [3]: 4.81%

Q: What does the source list for O=C1CCCN1CCCNCc1ccc(-c2ccc(-c3nc4cc(F)ccc4[nH]3)s2)cc1?
A: inhibition [1]: 2.19%; inhibition [2]: 1.67%; inhibition [3]: 6.85%

Q: FC(F)(F)c1ccc2c(NCCNc3ccnc4cc(C(F)(F)F)ccc34)ccnc2c1 was tested. Which inhibition [1] did it give?
A: Its inhibition is 2.33%.

Q: And the inhibition [2]?
A: The inhibition was 0.31%.

Q: What about the inhibition [3] of the same molecule?
A: The inhibition was 0.92%.

Q: C=CCNS(=O)(=O)c1ccc(NC(=O)C(C)Oc2ccc([N+](=O)[O-])cc2)cc1 (configuration not stated) was tested. Which inhibition [1] did it give?
A: The inhibition was 1.52%.

Q: And the inhibition [2]?
A: Its inhibition is 1.56%.

Q: What about the inhibition [3] of the same molecule?
A: Its inhibition is -0.8%.

Q: Which results are given for CCOC(=O)CNC(=O)N1CCN(C(=O)NCC(=O)OCC)CC1?
A: inhibition [1]: 0.06%; inhibition [2]: 0.22%; inhibition [3]: 1.45%

Q: For CCc1ccc(CN2CCCCC(NC(=O)c3cc(-c4ccccc4F)cs3)C2)cc1 (configuration not stated), which inhibition [1] is on record?
A: Its inhibition is -2.71%.

Q: What about the inhibition [2] of the same molecule?
A: Its inhibition is -0.89%.

Q: And the inhibition [3]?
A: Its inhibition is 1.12%.

Q: Which inhibition [1] does the source give for CC1=NN(c2ccc(C)c(C)c2)C(=O)C1=NNc1cccc(-c2cccc(NC(=O)OC(C)(C)C)c2)c1O here?
A: The inhibition was 1.48%.

Q: And the inhibition [2]?
A: The inhibition was 1.44%.

Q: And the inhibition [3]?
A: Its inhibition is 0.04%.

Q: Which results are given for COc1cc(OC)cc(C(=O)Nc2nc(-c3ccc(NC(=O)c4ccccc4)cc3)cs2)c1?
A: inhibition [1]: 16.3%; inhibition [2]: 9.26%; inhibition [3]: 5.46%

Q: N=C(N)NC(=O)Nc1ccc(Cl)c(C(F)(F)F)c1 was tested. Which inhibition [1] did it give?
A: Its inhibition is 1.17%.

Q: And the inhibition [2]?
A: The inhibition was 2.97%.

Q: What about the inhibition [3] of the same molecule?
A: The inhibition was 1.44%.

Q: For CC(=O)c1ccc(NC(=O)Nc2ccc(N(C)c3ccnc(NC4CC4)n3)cc2)cc1, which inhibition [1] is on record?
A: The inhibition was -0.95%.

Q: And the inhibition [2]?
A: Its inhibition is -3.95%.

Q: What about the inhibition [3] of the same molecule?
A: The inhibition was 0.62%.

Q: What does the source list for O=C(NC1CCN(Cc2ccccc2)CC1)c1cc(-c2ccncc2)nc2ccc(Cl)cc12?
A: inhibition [1]: 4.96%; inhibition [2]: 3.26%; inhibition [3]: 0.14%

Q: With Cc1ccccc1C1CCN(C2CCC(NC(=O)c3cc4cc(C(C)C)ccc4[nH]3)CC2)CC1 (configuration not stated) as the molecule, how does the inhibition [1] read?
A: The inhibition was 1.91%.

Q: And the inhibition [2]?
A: The inhibition was 2.91%.

Q: And the inhibition [3]?
A: The inhibition was 1.43%.

Q: For CCNc1cc(C(=O)N[C@@H](Cc2ccccc2)[C@H](O)CNC2CCC(C)(C)C2)cc(N2CCCCS2(=O)=O)c1 (some centres not stated), which inhibition [1] is on record?
A: Its inhibition is 2.05%.

Q: And the inhibition [2]?
A: The inhibition was 2.29%.

Q: What about the inhibition [3] of the same molecule?
A: Its inhibition is 2.37%.

Q: How did the inhibition [1] turn out when COc1cc(Cc2cnc(N)nc2N)cc(OC)c1OCCCCC(=O)O was run?
A: The inhibition was -0.54%.

Q: And the inhibition [2]?
A: Its inhibition is 0.53%.

Q: What about the inhibition [3] of the same molecule?
A: Its inhibition is 0.75%.
